Source: PubChem BioAssay
A selection: hits, their analogues and other compounds. The true share with any hit is near 4.1%.
PolyA inhibitor = polyadenylation inhibitors in yeast reporter cells, primary screen, luminescence, S. cerevisiae; 0.02% of 300,000 active; activity score, % at 12 µM; S. cerevisiae SKY197-pL101 polyadenylation reporter, beta-gal luminescence; efflux-impaired pdr1/pdr3 knockout yeast; score 100 = 6 SD above DMSO; AID 1875, 2009;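 active = lowest replicate activity score at least 50, where 100 means six control SD above control mean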;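 also: yeast exposed to compound for 9 h at 30 °C; higher score means more reporter readthrough which indicates perturbed polyadenylation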
hgDAF12 agonist = H. glycines DAF-12 receptor agonists, primary screen, cell-based, luminescence, HEK293, GAL4 fusion, UAS-luciferase. activation, % at 6.8 µM. Nuclear hormone receptor DAF-12 (Heterodera glycines), GAL4 fusion. HEK293 GAL4-hgDAF12 UAS-luciferase reporter, agonist luminescence; normalized to butyrate control. 1.8% of 370,000 active;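 active = activation above a cutoff set at the mean of all screened compounds plus 3 SD, cut at about 10% in these data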;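 also: 0% = DMSO wells and 100% = sodium butyrate wells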
DAX1 inh-1 = DAX1 (NR0B1) inhibitors, primary screen, cell-based, HEK293, Gal4-DAX1, luciferase luminescence. Nuclear receptor subfamily 0 group B member 1 (Homo sapiens), P51843. HEK293 Gal4-DAX1 luciferase reporter. inhibition, % at 6.75 µM. 0.99% of 340,000 active. AID 504766, 2011;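 active = inhibition above the mean over all tested compounds plus 3 SD, cut at about 4.2% in these data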;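 also: 0% = DAX1-transfected cells with DMSO and 100% = empty-vector control cells with DMSO; inhibition shows as a rise in luminescence from relieved DAX1 repression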
DAX1 inh-2 = DAX1 (NR0B1) inhibitors on StAR promoter, primary screen, cell-based, luminescence, SF-1 (NR5A1), full-length DAX-1 | HEK293T StAR-luciferase reporter, SF-1/DAX-1 repression relief | inhibition, % at 6.8 µM | 1.1% of 370,000 active | AID 652010, 2013;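 active = inhibition above the mean over all tested compounds plus 3 SD, cut at about 3.6% in these data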;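 also: 0% = DAX-1 cells with DMSO and 100% = cells lacking DAX-1 with DMSO; higher inhibition means more luminescence from relief of DAX-1 repression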
ssDAF12 agonist = S. stercoralis DAF-12 nuclear receptor activators, primary screen, cell-based, luminescence, HEK293, GRIP1 co-expression, lit1-tk-luc; Nuclear hormone receptor DAF-12 (Strongyloides stercoralis); HEK293 ssDAF-12/GRIP1 lit1-tk-luc reporter; % of 3 µM dafachronic acid response; activation, % at 6.8 µM; 1% of 370,000 active; AID 652126, 2013;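 active = activation above the mean over all tested compounds plus 3 SD, cut at about 0.9% in these data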;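 also: 0% = DMSO-only wells and 100% = 3 µM delta7-dafachronic acid wells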
hcDAF-12 act = H. contortus DAF-12 nuclear receptor activators, primary screen, cell-based, luminescence, HEK293, lit1-tk-luc reporter; HEK293 hcDAF-12 lit1-tk-luc reporter; 0% DMSO, 100% Δ7-dafachronic acid; activation, % at 6.8 µM; 1.4% of 370,000 active; AID 652067, 2013;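 active = activation above the mean of all tested compounds plus 3 SD, cut at about 5.5% in these data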;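 also: 100% = response to 3 µM Δ7-dafachronic acid high control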
DAX1 conf = DAX1 (NR0B1) inhibitors relieving SF-1 repression, confirmation, cell-based, luminescence, HEK293T, full-length DAX-1, SF-1 activated StAR promoter; shares compounds with DAX1 inh-2; inhibition, % at 6.8 µM; HEK293T StAR-promoter luciferase reporter, SF-1/DAX-1 repression; 87% of 2,400 active; AID 652134, 2013;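 active = inhibition above the average of every tested compound plus 3 SD, cut at about 3.8% in these data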;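 also: 0% = DAX-1 cells with DMSO and 100% = no DAX-1 control cells with DMSO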
SF1 mutant ctr = StAR reporter signal changes without DAX1, counter-screen for DAX1 inhibitor project, cell-based, luminescence, AF-2 mutant SF-1, transactivation | shares compounds with DAX1 inh-2 | HEK293 StAR-luciferase, SF-1 AF2 mutant | inhibition, % at 6.8 µM | 78% of 2,400 active | AID 652136, 2013;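 active = inhibition above the mean of all tested compounds plus 3 SD, cut at about 3% in these data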;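 also: 0% = DAX-1 transfected cells with DMSO and 100% = cells without DAX-1 with DMSO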
LXRb hcDAF ctr = LXR agonists, Gal4 luciferase reporter, confirmation, counter-screen for hcDAF-12 agonist project, cell-based, luminescence, HEK293, H. contortus campaign; shares compounds with hcDAF-12 act; AID 743027, 2013; HEK293 Gal4-LXR tk-luc reporter, 24 h; normalized: DMSO 0%, positive control 100%; activation, % at 6.8 µM; 3,400 tested, under 10 active;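 active = mean percent activation of the reporter above a cutoff set as the average over tested compounds plus their standard deviation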
Target sequence (P55055 whole entry, looked up, the tested form may be a part): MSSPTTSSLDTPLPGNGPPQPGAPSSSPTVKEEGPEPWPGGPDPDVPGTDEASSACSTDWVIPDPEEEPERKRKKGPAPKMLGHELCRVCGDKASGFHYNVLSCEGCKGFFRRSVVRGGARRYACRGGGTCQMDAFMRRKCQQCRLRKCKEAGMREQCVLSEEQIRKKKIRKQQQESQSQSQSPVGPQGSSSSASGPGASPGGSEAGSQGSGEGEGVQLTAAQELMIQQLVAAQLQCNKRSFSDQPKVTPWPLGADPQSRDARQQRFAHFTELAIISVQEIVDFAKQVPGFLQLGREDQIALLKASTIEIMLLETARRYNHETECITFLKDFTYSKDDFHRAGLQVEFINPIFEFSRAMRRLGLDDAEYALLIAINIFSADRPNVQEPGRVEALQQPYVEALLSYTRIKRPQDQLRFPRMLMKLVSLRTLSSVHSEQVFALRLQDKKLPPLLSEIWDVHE
hcDAF12 ag = H. contortus DAF-12 receptor agonists, confirmation, cell-based, luminescence, HEK293, lit1-tk-luc, triplicate; shares compounds with hcDAF-12 act; AID 743032, 2013; activation, % at 6.8 µM; 61% of 3,400 active; HEK293 hcDAF-12 lit1-tk-luc reporter; % of Δ7-dafachronic acid response;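 active = mean activation across triplicate tests above the threshold derived from the earlier primary screen, cut at about 5.5% in these data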;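 also: 0% = DMSO only wells and 100% = 3 µM Δ7-dafachronic acid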
hgDAF12 ag = H. glycines DAF-12 receptor agonists, confirmation, cell-based, luminescence, HEK293, GAL4-LBD fusion; activation, % at 6.8 µM; HEK293 GAL4-hgDAF12 luciferase reporter, agonist mode; percent of butyrate response; 80% of 3,300 active; shares compounds with hgDAF12 agonist; AID 743050, 2013;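 active = mean activation over triplicate wells above the hit cutoff derived from the earlier primary screen, cut at about 11% in these data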;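 also: 0% = DMSO low control and 100% = 2 mM sodium butyrate high control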
LXR ag 2 = LXR agonists, Gal4 luciferase reporter, confirmation, counter-screen for hgDAF-12 agonist project, cell-based, luminescence, HEK293, H. glycines campaign. shares compounds with hgDAF12 agonist. activation, % at 6.8 µM. 24 h. 3,300 tested, under 10 active. AID 743051, 2013;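 active = mean activation of the triplicate above a set limit carried over from the primary screen, none filed active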
Numbers without * were called inactive; x = not tested or not shown.

SMILES | PolyA inhibitor | hgDAF12 agonist | DAX1 inh-1 | DAX1 inh-2 | ssDAF12 agonist | hcDAF-12 act | DAX1 conf | SF1 mutant ctr | LXRb hcDAF ctr | hcDAF12 ag | hgDAF12 ag | LXR ag 2
CC(=O)NC(Cc1c[nH]c2ccccc12)C(=O)OCC(=O)N1CCN(S(=O)(=O)c2ccc(Cl)cc2)CC1 (stereo not given) | x | 1 | 1 | 1 | -1 | 0 | x | x | x | x | x | x
CC(C)CC1NC(=O)N(CC(=O)Nc2ccc(-c3ccccc3)cc2)C1=O (stereo not given) | x | 2 | -1 | 1 | -1 | 0 | x | x | x | x | x | x
Nc1[nH]c(C(=O)c2ccccc2)c(-c2ccncc2)c1C(=O)NCCc1c[nH]c2ccccc12 | x | -2 | x | 0 | -1 | 0 | x | x | x | x | x | x
CCCCC1CCC(c2ccc(C(N)=O)cc2)CC1 (stereo not given) | 16 | -1 | 1 | 0 | -1 | 0 | x | x | x | x | x | x
COc1ccc(-c2cn3cc(C)ccc3n2)cc1OC | -2 | 19* | -1 | 4.9* | 0 | 4 | 12* | 6.6* | x | x | 18* | 1
COC(=O)[C@]12C[C@H](CC(=O)N3CCN(C(=O)C4CC4)CC3)C(=O)N(Cc3cccc4ccccc34)C1=C[C@H](C(C)C)O[C@@H]2C1CC1 | x | 2 | x | 0 | -1 | -2 | x | x | x | x | x | x
Cc1ccc(Cc2c(-c3ccc(Br)cc3)nc3cc(C)ccn23)cc1 | x | 14* | 4 | 7.5* | 0 | 4 | 3.7* | 2 | x | x | 1 | 0
C/C(CC(=O)Nc1ccc2c(c1)OCCO2)=N\NC(=O)c1ccccn1 | 2 | 15* | 1 | 6.4* | 0 | 6.2* | 1 | -1 | x | x | 7 | 0
COc1ccccc1C(=O)Nc1nnc(-c2ccco2)s1 | -21 | 19* | 4.5* | 8.4* | 2.0* | 15* | 12* | 9.0* | 1 | 14* | 21* | 1
Cc1cc(C(=O)CSc2cccc[n+]2[O-])c(C)n1-c1ccccc1 | 11 | 16* | 1 | 8.1* | 1 | 7.5* | 17* | 7.8* | 1 | 7.2* | 13* | 1
